From PubChem BioAssay (EPA / NIEHS) come the findings set out here.

Inconclusive results are not listed. The source made the active and inactive calls. Rule for the calls: active = hit-call score of the fitted dose curve at least 0.9, where 1 is the maximum; inconclusive = response in the unintended direction; inactive = score below 0.9.

Assay [1] concerns zebrafish Peroxisome Proliferator-activated Receptor gamma (PPARg), gene 557037. Briefly: ATG_zfPPARg_XSP1: Attagene TRANS-FACTORIAL Multi-Species (XSP1) HepG2 Assay for zebrafish Peroxisome Proliferator-activated Receptor gamma (PPARg) (AID 2283801). The essentials: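 HepG2 cells transiently transfected with GAL4-UAS reporter units including a zebrafish PPARg–GAL4 chimera, dosed 24 h with 3 nM 6-alpha-fluorotestosterone present. Reporter mRNA quantified by RT-PCR, FAM labelling, HpaI digestion and capillary electrophoresis; induction versus DMSO.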

The target in assay [2] is mouse Peroxisome Proliferator-activated Receptor gamma (PPARg), Pparg (gene 19016) (UniProt P37238). As to the kind of experiment: ATG_mPPARg_XSP1: Attagene TRANS-FACTORIAL Multi-Species (XSP1) HepG2 Assay for mouse Peroxisome Proliferator-activated Receptor gamma (PPARg) (AID 2283802). The essentials:
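HepG2 cells transiently transfected with GAL4-UAS reporter units driven by mouse PPARg–GAL4 chimera; 3 nM 6-alpha-fluorotestosterone present. After 24 h dosing, reporter mRNA quantified by RT-PCR, fluorescent labelling and capillary electrophoresis; gain of signal versus DMSO.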

Assay [3] deals with Nuclear receptor subfamily 1 group I member 2 (Mus musculus) (UniProt O54915). As to the kind of experiment: ATG_mPXR_XSP1: Attagene TRANS-FACTORIAL Multi-Species (XSP1) HepG2 Assay for mouse Pregnane X Receptor (PXR) (AID 2283803). Put shortly:
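Transiently transfected HepG2 cells expressing a receptor-Gal4 chimera drive a GAL4-UAS reporter; 3 nM 6-alpha-fluorotestosterone included. Reporter mRNA read 24 h post-dose by RT-PCR and capillary electrophoresis; gain of signal relative to DMSO.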

Assay [4] has as its target frog Thyroid hormone Receptor alpha (TRa), thra-a (gene 397942) (UniProt P15204). Briefly: ATG_frTRa_XSP1: Attagene TRANS-FACTORIAL Multi-Species (XSP1) HepG2 Assay for frog Thyroid hormone Receptor alpha (TRa) (AID 2283804). Put shortly:
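HepG2 cells transiently transfected with frog TRa-GAL4 chimeric reporter units, dosed 24 hr with 3 nM 6-alpha-fluorotestosterone present; reporter mRNA quantified by RT-PCR, fluorescent labelling and capillary electrophoresis, gain of signal versus DMSO.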

The target of assay [5] is human Thyroid hormone Receptor alpha (TRa), THRA (gene 7067) (UniProt P10827). As to the kind of experiment: ATG_hTRa_XSP1: Attagene TRANS-FACTORIAL Multi-Species (XSP1) HepG2 Assay for human Thyroid hormone Receptor alpha (TRa) (AID 2283805). Put shortly:
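HepG2 cells transiently transfected with GAL4-UAS reporter units expressing chimeric NR-Gal4 proteins, dosed 24 hours with 3 nM 6-alpha-fluorotestosterone present. Reporter mRNA measured by RT-PCR and capillary electrophoresis; gain of signal fitted versus DMSO.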

Assay [6] relates to turtle Thyroid Hormone Receptor, alpha (TRa), gene 101949057. Briefly: ATG_trTRa_XSP1: Attagene TRANS-FACTORIAL Multi-Species (XSP1) HepG2 Assay for turtle Thyroid Hormone Receptor, alpha (TRa) (AID 2283806). Put shortly:
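HepG2 cells transiently transfected with GAL4-UAS reporter units and chimeric receptor-Gal4 constructs, with 3 nM 6-alpha-fluorotestosterone present. Reporter mRNA was quantified 24 h after dosing by RT-PCR, 6-FAM labelling and capillary electrophoresis; gain of signal versus DMSO.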

For assay [7], the target named is zebrafish Thyroid Hormone Receptor alpha (TRa), thraa (gene 30670) (UniProt Q98867). Briefly: ATG_zfTRa_XSP1: Attagene TRANS-FACTORIAL Multi-Species (XSP1) HepG2 Assay for zebrafish Thyroid Hormone Receptor alpha (TRa) (AID 2283807). The essentials:
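HepG2 cells transiently transfected with GAL4-UAS reporter units including a zebrafish TRa–Gal4 chimera, dosed 24 h with 3 nM 6-alpha-fluorotestosterone present. Reporter mRNA quantified by RT-PCR and capillary electrophoresis; gain versus DMSO.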

Assay [8] has as its target human Thyroid hormone Receptor beta (TRb), THRB (gene 7068) (UniProt P10828). Briefly: ATG_hTRb_XSP1: Attagene TRANS-FACTORIAL Multi-Species (XSP1) HepG2 Assay for human Thyroid hormone Receptor beta (TRb) (AID 2283808). Put shortly: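 HepG2 cells transiently transfected with reporter units driving GAL4-UAS reporters for chimeric NR-Gal4 proteins; 24 h chemical exposure with 3 nM 6-alpha-fluorotestosterone present. Reporter mRNA quantified by RT-PCR and capillary electrophoresis, gain of signal versus DMSO.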

Assay [9] deals with zebrafish Thyroid Hormone Receptor beta (TRb), thrb (gene 30607) (UniProt Q9PVE4). As to the kind of experiment: ATG_zfTRb_XSP1: Attagene TRANS-FACTORIAL Multi-Species (XSP1) HepG2 Assay for zebrafish Thyroid Hormone Receptor beta (TRb) (AID 2283809). The essentials: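 HepG2 cells transiently transfected with multiplexed GAL4-UAS reporter units expressing chimeric zebrafish TRb–Gal4. Dosed 24 h with 3 nM 6-alpha-fluorotestosterone present; reporter mRNA measured by RT-PCR, HpaI digestion and capillary electrophoresis; gain of signal versus DMSO.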
Sequence of zebrafish Thyroid Hormone Receptor beta (TRb), thrb (gene 30607) (Q9PVE4 whole entry, looked up, the tested form may be a part): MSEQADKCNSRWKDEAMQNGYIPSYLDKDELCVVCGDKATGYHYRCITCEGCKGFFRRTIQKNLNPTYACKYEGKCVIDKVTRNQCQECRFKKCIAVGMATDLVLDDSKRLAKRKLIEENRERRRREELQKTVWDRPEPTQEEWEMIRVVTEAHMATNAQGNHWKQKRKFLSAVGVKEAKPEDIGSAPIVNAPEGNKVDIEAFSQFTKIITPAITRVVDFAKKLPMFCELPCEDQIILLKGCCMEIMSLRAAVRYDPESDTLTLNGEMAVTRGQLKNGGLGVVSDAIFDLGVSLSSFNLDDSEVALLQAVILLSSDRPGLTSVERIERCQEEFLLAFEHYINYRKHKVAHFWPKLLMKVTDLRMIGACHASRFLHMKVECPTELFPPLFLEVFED

A short description of assay [10]: ATG_XTT_Cytotoxicity_XSP1: Cytotoxicity Assessment in the Attagene TRANS-FACTORIAL Multi-Species (XSP1) HepG2 Assay (AID 2283810). Put shortly:
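XTT viability readout taken at 24 hours post-dosing in HepG2 liver cells co-treated with 3 nM 6-alpha-fluorotestosterone. Signal loss relative to DMSO controls reflects cytotoxicity.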

In assay [11] the test system is turtle Estrogen Receptor (ERa), gene 101933533. As to the kind of experiment: ATG_trERa_XSP2: Attagene TRANS-FACTORIAL Multi-Species (XSP2) HepG2 Assay for turtle Estrogen Receptor (ERa) (AID 2283812).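 Note: human HepG2 liver cells transiently expressing turtle ERa-Gal4 chimeric receptor; actives raise reporter signal above DMSO so AC50 reflects agonist activity.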 The essentials:
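HepG2 cells transiently transfected with GAL4-UAS reporter units expressing turtle ERa-Gal4 chimera. Reporter mRNA measured after 24 h dosing by RT-PCR, fluorescent labelling and capillary electrophoresis; gain of signal fitted versus DMSO.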

The target in assay [12] is GAL4 Transcription Factor (Internal Marker), GAL4 (gene 855828) (UniProt P04386). As to the kind of experiment: ATG_GAL4_XSP2: Attagene TRANS-FACTORIAL Multi-Species (XSP2) HepG2 Assay for GAL4 Transcription Factor (Internal Marker) (AID 2283814).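 Note: GAL4 reporter mRNA background control in MRTU transfected cells not a receptor target.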 The essentials: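 HepG2 cells transiently transfected with GAL4-UAS reporter units, stimulated with 3 nM 6-alpha-fluorotestosterone plus 1.5 nM norgestrel, dosed 24 h. Reporter mRNA by RT-PCR/capillary electrophoresis; gain-of-signal fit versus DMSO, background control.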
Sequence of GAL4 Transcription Factor (Internal Marker), GAL4 (gene 855828) (P04386 whole entry, looked up, the tested form may be a part): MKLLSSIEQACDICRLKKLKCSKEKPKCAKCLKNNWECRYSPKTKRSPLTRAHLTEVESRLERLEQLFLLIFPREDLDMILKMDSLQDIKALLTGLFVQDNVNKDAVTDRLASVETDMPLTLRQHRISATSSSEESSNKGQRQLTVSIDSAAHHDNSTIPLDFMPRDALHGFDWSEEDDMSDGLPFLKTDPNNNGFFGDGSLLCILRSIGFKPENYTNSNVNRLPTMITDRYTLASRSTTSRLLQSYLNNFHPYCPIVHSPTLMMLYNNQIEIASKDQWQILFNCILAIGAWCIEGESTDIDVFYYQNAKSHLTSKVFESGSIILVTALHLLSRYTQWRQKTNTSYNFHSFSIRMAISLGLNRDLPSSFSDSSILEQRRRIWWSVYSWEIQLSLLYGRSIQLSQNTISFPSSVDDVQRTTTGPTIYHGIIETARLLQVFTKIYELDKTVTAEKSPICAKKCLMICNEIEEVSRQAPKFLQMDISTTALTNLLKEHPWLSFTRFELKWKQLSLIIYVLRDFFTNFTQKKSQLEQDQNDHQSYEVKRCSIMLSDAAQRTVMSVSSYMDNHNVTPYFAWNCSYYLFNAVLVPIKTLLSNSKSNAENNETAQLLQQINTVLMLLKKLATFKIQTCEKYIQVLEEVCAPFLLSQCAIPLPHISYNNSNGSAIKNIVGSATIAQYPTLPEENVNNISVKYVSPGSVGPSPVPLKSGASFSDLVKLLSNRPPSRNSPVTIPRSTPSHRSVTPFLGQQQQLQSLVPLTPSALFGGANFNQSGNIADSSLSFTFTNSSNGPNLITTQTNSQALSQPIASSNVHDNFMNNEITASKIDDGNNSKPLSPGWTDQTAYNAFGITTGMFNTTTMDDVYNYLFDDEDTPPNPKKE

Assay [13] deals with turtle Androgen Receptor (AR), gene 101947425. Briefly: ATG_trAR_XSP2: Attagene TRANS-FACTORIAL Multi-Species (XSP2) HepG2 Assay for turtle Androgen Receptor (AR) (AID 2283815). Put shortly: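 HepG2 cells transiently transfected with GAL4-UAS reporter units for chimeric NR-Gal4 receptors; 24 h dosing in presence of 3 nM 6-alpha-fluorotestosterone and 1.5 nM norgestrel. Reporter mRNA by RT-PCR and capillary electrophoresis, gain of signal versus DMSO.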

Assay [14] has as its target chicken Estrogen Receptor (ERa), ESR1 (gene 396099) (UniProt P06212). Briefly: ATG_chERa_XSP2: Attagene TRANS-FACTORIAL Multi-Species (XSP2) HepG2 Assay for chicken Estrogen Receptor (ERa) (AID 2283817).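 Note: actives raise reporter signal above DMSO so AC50 reflects ER activation.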 Put shortly: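 HepG2 cells transiently transfected with multiplexed GAL4-UAS reporter units expressing chimeric chicken ERa-Gal4; 24 h compound exposure. Reporter mRNA measured by RT-PCR with 6-FAM labelling, HpaI digestion and capillary electrophoresis; gain-of-signal fitted versus DMSO.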

In assay [15] the test system is zebrafish Estrogen Receptor (ER2a), gene 317734. As to the kind of experiment: ATG_zfER2a_XSP2: Attagene TRANS-FACTORIAL Multi-Species (XSP2) HepG2 Assay for zebrafish Estrogen Receptor (ER2a) (AID 2283818).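 Note: hits raise reporter mRNA so AC50 reflects activation of zebrafish ER2a.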 Put shortly: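 HepG2 cells transiently transfected with GAL4-UAS reporter units and chimeric zebrafish ER2a-Gal4, exposed 24 h; medium contains 3 nM 6-alpha-fluorotestosterone and 1.5 nM norgestrel. Reporter mRNA quantified by RT-PCR, HpaI digestion, capillary electrophoresis; gain versus DMSO.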

In assay [16] the test system is chicken Androgen Receptor (AR), gene 422165. Briefly: ATG_chAR_XSP2: Attagene TRANS-FACTORIAL Multi-Species (XSP2) HepG2 Assay for chicken Androgen Receptor (AR) (AID 2283819).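 Note: hits raise reporter mRNA above DMSO so potency is for activation.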 The essentials:
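HepG2 cells transiently transfected with chicken AR–GAL4 chimeric reporter constructs, stimulated with 3 nM 6-alpha-fluorotestosterone plus 1.5 nM norgestrel, dosed 24 h. Reporter mRNA quantified by RT-PCR and capillary electrophoresis; gain of signal fitted versus DMSO.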

The subject of assay [17] is frog Estrogen Receptor (ER), gene 398734. As to the kind of experiment: ATG_frER1_XSP2: Attagene TRANS-FACTORIAL Multi-Species (XSP2) HepG2 Assay for frog Estrogen Receptor (ER) (AID 2283821).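 Note: hits raise reporter mRNA above DMSO baseline so potency means agonist or activator.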 Put shortly: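 HepG2, transient MRTU transfection, chimeric NR-GAL4/UAS reporters; 24 h compound exposure, 24-well. Readout: reporter mRNA via RT-PCR + capillary electrophoresis, fluorescence. Positive fit vs DMSO baseline.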

A short description of assay [18]: ATG_M_06_XSP2: Attagene TRANS-FACTORIAL Multi-Species (XSP2) HepG2 Assay for M06 Transcription Factor (Internal Marker) (AID 2283811).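 Note: hits are increases in signal above the DMSO baseline.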 The essentials:
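HepG2 cells transiently transfected with GAL4-UAS multi-reporter constructs, dosed 24 h with 3 nM 6-alpha-fluorotestosterone plus 1.5 nM norgestrel present to stimulate androgen receptor. Reporter mRNA quantified by RT-PCR, 6-FAM labelling, HpaI digestion and capillary electrophoresis; gain-of-signal fitted versus DMSO baseline.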

In assay [19] the target is Estrogen receptor beta (Homo sapiens) (UniProt Q92731). Briefly: ATG_hERb_XSP2: Attagene TRANS-FACTORIAL Multi-Species (XSP2) HepG2 Assay for human Estrogen Receptor (ERb) (AID 2283813).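 Note: actives raise reporter mRNA above DMSO so AC50 reflects agonist induction.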 Put shortly: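 HepG2 cells transiently transfected with GAL4-UAS reporter units and chimeric human ERb-Gal4, 24 h exposure. Reporter mRNA quantified by RT-PCR with FAM labelling, HpaI digestion and capillary electrophoresis; gain of signal versus DMSO.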

Assay [20] concerns the target zebrafish Estrogen Receptor (ER1), esr1 (gene 259252) (UniProt P57717). As to the kind of experiment: ATG_zfER1_XSP2: Attagene TRANS-FACTORIAL Multi-Species (XSP2) HepG2 Assay for zebrafish Estrogen Receptor (ER1) (AID 2283816). Put shortly:
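HepG2 cells transiently transfected with a GAL4-UAS reporter and a chimeric zebrafish ER1-Gal4 construct, dosed 24 h. Reporter mRNA quantified by RT-PCR, labelling, HpaI digestion and capillary electrophoresis, relative to DMSO.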

Sequence of human Thyroid hormone Receptor beta (TRb), THRB (gene 7068) (P10828 whole entry, looked up, the tested form may be a part): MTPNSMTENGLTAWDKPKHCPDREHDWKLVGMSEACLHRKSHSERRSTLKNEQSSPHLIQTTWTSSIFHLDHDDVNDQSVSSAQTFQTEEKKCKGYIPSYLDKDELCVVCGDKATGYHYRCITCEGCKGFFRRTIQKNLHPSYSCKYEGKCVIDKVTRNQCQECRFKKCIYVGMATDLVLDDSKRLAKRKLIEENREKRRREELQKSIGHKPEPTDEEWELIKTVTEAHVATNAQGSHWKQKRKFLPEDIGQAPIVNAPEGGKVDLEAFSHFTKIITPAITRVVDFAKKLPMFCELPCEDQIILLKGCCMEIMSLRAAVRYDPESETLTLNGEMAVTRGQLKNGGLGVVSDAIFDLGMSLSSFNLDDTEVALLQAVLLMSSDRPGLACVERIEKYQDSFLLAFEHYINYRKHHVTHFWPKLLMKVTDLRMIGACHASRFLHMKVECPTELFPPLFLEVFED
Sequence of zebrafish Thyroid Hormone Receptor alpha (TRa), thraa (gene 30670) (Q98867 whole entry, looked up, the tested form may be a part): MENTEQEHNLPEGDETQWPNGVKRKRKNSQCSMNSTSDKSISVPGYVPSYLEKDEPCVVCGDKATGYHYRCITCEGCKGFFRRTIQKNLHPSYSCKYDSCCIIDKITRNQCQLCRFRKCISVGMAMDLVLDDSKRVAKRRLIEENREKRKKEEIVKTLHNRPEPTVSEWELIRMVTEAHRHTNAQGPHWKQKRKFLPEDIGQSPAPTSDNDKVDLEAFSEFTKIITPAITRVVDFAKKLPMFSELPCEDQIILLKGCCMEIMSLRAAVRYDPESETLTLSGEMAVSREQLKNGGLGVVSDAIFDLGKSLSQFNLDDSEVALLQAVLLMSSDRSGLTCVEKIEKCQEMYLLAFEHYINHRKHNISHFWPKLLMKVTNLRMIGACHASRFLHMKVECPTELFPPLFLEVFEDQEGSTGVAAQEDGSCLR
Sequence of human Thyroid hormone Receptor alpha (TRa), THRA (gene 7067) (P10827 whole entry, looked up, the tested form may be a part): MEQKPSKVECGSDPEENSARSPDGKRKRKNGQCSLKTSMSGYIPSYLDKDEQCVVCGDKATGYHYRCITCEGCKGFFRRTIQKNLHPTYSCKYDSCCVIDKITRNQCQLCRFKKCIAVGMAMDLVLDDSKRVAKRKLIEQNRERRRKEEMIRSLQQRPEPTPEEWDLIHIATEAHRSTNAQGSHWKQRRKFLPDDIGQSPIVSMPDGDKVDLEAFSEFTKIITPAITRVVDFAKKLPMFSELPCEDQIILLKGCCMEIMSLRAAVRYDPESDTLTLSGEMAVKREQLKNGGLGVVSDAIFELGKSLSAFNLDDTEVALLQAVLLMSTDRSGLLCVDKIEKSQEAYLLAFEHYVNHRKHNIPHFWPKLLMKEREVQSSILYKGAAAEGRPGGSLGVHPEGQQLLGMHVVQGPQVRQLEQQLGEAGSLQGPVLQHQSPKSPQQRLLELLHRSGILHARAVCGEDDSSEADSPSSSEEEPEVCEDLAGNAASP
Sequence of zebrafish Estrogen Receptor (ER1), esr1 (gene 259252) (P57717 whole entry, looked up, the tested form may be a part): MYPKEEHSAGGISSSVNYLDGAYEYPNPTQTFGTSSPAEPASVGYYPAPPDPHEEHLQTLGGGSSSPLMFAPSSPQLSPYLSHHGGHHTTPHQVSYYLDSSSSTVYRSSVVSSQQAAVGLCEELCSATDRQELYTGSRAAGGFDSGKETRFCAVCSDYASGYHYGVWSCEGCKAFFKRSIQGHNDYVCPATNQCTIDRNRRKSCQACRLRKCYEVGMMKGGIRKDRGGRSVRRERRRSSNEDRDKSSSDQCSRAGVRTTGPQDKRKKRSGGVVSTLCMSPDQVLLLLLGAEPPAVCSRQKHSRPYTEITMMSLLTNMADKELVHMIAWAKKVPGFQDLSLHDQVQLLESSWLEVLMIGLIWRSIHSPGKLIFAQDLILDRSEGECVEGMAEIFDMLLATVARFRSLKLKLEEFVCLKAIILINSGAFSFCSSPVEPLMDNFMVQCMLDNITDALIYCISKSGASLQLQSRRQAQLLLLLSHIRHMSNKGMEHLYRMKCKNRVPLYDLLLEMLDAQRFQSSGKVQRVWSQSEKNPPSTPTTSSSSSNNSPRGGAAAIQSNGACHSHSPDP
Sequence of chicken Estrogen Receptor (ERa), ESR1 (gene 396099) (P06212 whole entry, looked up, the tested form may be a part): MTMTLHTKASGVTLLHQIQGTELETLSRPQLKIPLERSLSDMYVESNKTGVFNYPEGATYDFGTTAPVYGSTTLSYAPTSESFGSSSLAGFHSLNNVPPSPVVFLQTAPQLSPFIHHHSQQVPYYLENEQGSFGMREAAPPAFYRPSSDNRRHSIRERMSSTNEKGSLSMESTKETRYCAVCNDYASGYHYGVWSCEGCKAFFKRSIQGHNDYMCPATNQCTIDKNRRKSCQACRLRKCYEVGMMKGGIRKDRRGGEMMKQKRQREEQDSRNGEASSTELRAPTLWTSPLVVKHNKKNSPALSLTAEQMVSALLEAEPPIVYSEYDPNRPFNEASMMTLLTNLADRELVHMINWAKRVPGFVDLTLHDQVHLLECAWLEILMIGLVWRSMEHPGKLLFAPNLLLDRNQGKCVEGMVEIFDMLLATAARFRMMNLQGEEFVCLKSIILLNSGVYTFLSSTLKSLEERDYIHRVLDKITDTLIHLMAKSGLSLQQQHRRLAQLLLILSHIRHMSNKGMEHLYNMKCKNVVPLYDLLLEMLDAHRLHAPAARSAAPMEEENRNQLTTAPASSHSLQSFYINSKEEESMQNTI
Sequence of Nuclear receptor subfamily 1 group I member 2 (Mus musculus) (O54915 whole entry, looked up, the tested form may be a part): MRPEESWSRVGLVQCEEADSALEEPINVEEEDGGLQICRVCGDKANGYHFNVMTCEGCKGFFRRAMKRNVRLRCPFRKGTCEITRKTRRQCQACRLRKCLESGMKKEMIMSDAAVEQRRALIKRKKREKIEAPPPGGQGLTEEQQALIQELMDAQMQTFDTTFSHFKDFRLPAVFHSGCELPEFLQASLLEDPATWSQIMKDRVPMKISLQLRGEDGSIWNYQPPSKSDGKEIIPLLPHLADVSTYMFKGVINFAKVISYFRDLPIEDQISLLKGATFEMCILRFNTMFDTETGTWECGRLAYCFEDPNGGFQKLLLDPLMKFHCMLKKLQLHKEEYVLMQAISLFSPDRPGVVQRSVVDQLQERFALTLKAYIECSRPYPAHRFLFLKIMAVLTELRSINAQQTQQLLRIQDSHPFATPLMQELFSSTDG
Sequence of mouse Peroxisome Proliferator-activated Receptor gamma (PPARg), Pparg (gene 19016) (P37238 whole entry, looked up, the tested form may be a part): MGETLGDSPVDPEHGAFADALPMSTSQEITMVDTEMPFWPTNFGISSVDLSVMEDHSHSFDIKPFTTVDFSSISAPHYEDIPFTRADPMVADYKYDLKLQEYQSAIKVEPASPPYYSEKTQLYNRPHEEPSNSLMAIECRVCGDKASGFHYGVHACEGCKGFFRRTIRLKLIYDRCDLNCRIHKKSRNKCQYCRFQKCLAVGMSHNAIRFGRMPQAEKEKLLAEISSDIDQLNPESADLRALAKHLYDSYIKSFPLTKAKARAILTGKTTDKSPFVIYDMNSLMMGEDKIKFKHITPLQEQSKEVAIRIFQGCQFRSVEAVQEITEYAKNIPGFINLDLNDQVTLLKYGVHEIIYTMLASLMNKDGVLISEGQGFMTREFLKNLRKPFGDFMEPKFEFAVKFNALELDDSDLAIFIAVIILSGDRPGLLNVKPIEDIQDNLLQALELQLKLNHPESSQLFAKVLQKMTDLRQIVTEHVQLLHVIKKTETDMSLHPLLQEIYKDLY

The AC50 is the midpoint of the concentration-response curve, whichever way the signal moves. On to `CC1(C)C(C=C(Cl)Cl)C1C(=O)OC(C#N)c1ccc(F)c(Oc2ccccc2)c1` (stereo not given), for which the call in [1], in [4], in [5], in [6], in [7] and in assay [8] was inactive. For the same compound, the outcome in assay [9], in assay [10], in assay [11], in assay [12], in [13] and in [14] was inactive. For the same compound, the compound was classed as inactive in assay [15], in assay [16] and in assay [17]. Also, the AC50 in assay [2] is 9.66 µM (active); in [3] it was 0.436 µM (active).

`CCCN(CCOc1c(Cl)cc(Cl)cc1Cl)C(=O)n1ccnc1`: the call in assay [1], in [5], in assay [6], in assay [7], in assay [8] and in assay [18] was inactive. Also, the outcome in assay [11], in assay [19], in [20], in assay [14], in assay [15] and in assay [17] was inactive. Moreover, the values for the concentration at half-maximal activity (AC50) in assay [2], in assay [3] and in assay [10] were 15.8 µM (active), 0.11 µM (active) and 100 µM (active), respectively.

For `CCOCN(C(=O)CCl)c1c(C)cccc1CC`, the concentration at half-maximal activity (AC50) in assay [2] is 1.89 µM (active); in [3], 4 µM (active). For the same compound, the call in assay [10] was inactive.

Turning to `O=C(O)C(F)(F)C(F)(F)C(F)(F)C(F)(F)C(F)(F)C(F)(F)C(F)(F)F`, the compound was classed as inactive in [18], in assay [16] and in assay [17]. Further, the concentration at half-maximal activity (AC50) was 35.5 µM (active) in [11], 38.4 µM (active) in [19], 37.9 µM (active) in assay [14] and 100 µM (active) in [15].

Take `O=S1OCC2C(CO1)C1(Cl)C(Cl)=C(Cl)C2(Cl)C1(Cl)Cl` (stereo not given): the result in assay [2], in assay [5], in assay [6], in assay [7], in assay [8] and in assay [9] was inactive. The outcome in assay [10], in assay [18], in assay [20], in assay [14] and in [17] was inactive. The AC50 is 0.512 µM (active) in assay [3] and 2.06 µM (active) in assay [11].

As to `CCCN(CCC)c1c([N+](=O)[O-])cc(C(F)(F)F)cc1[N+](=O)[O-]`, the result in assay [1], in assay [6], in assay [7], in assay [8], in [9] and in [10] was inactive. The call in [18], in [11], in assay [12], in assay [20], in [14] and in assay [15] was inactive. Also, the compound was classed as inactive in [17]. Besides, the AC50 was 35.1 µM (active) in [2] and 2.85 µM (active) in assay [3].
